Test systems include SR leukemia; RPMI-8226 leukemia; OVCAR-8 ovarian; OVCAR-5 ovarian; OVCAR-4 ovarian; SK-OV-3 ovarian; IGROV1 ovarian; OVCAR-3 ovarian; HS 578T breast; NCI/ADR-RES ovarian; T-47D breast; MDA-MB-435 melanoma; SW-620 colon; MCF7 breast; HCT-116 colon; HCC-2998 colon; KM12 colon; BT-549 breast.
Common to all, as to test: NCI-60 one-dose screen, 48 h (100 = growth as untreated, 0 = no growth, -100 = all killed)
Holding throughout (settings): 10 µM unless noted

The panel holds about 83,000 compounds, 20% with a hit somewhere; the sample as a whole holds those more often.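 A percent growth of 40 corresponds to 60% growth inhibition; 0 means no net growth; -100 means all cells died. Active threshold: below 10.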 A number with no mark means an inactive call. Calls of active or inactive are those of the source.

For the compound `O=C(Nc1ccc(N=Cc2c(O)[nH]c3ccccc23)cc1)Nc1nccs1`, the growth in the experiment with SR leukemia is 10.7%; in the experiment on RPMI-8226 leukemia it was 83.6%; with OVCAR-8 ovarian, 55.7%; with OVCAR-5 ovarian, 60.4%; in the experiment with OVCAR-4 ovarian, 40.6%; in the experiment on SK-OV-3 ovarian it was 55%. The growth with IGROV1 ovarian is 29.5%; in the experiment with OVCAR-3 ovarian, 15.4%; in the experiment on HS 578T breast it was 31.5%; in the experiment on NCI/ADR-RES ovarian it was 40.8%; in the experiment with T-47D breast, 41.2%; in the experiment on MDA-MB-435 melanoma it was -52.7% (active). Further, the growth in the experiment on SW-620 colon was 21.4%; in the experiment on MCF7 breast, 22.7%; in the experiment with HCT-116 colon it was 27%; with HCC-2998 colon, 73.9%; with KM12 colon it was 59.2%.

Consider `C[C@@H](Nc1c(C#N)cnc2ccc(-c3cnc(Cl)c(NS(C)(=O)=O)c3)cc12)c1ccccc1`, for which the growth in the experiment on SR leukemia is -14.1% (active); with RPMI-8226 leukemia it was -34.9% (active); in the experiment with OVCAR-8 ovarian, 16.3%; in the experiment with OVCAR-5 ovarian, 4.76% (active); in the experiment on OVCAR-4 ovarian, 0.536% (active); in the experiment on SK-OV-3 ovarian it was -7.04% (active). For the same compound, the growth in the experiment on IGROV1 ovarian was -30.4% (active); with OVCAR-3 ovarian it was 4.33% (active); in the experiment on HS 578T breast, -15.9% (active); in the experiment with NCI/ADR-RES ovarian, 31.5%; with T-47D breast it was 0.239% (active); in the experiment with MDA-MB-435 melanoma, 8.87% (active). Further, the growth with SW-620 colon was 9.39% (active); in the experiment on MCF7 breast, 6.51% (active); with HCT-116 colon, 4.05% (active); in the experiment on HCC-2998 colon it was 16.7%; in the experiment on KM12 colon, 15.1%.

With `N/C(=N\C(N)=N\c1nc2ccccc2s1)c1ccc2ccccc2c1`, the growth with SR leukemia is -17.6% (active); with RPMI-8226 leukemia, 76.7%; in the experiment with OVCAR-8 ovarian, 84.8%; with OVCAR-5 ovarian, 102%; in the experiment on OVCAR-4 ovarian, 85%; in the experiment with SK-OV-3 ovarian it was 116%. In addition, the growth in the experiment on IGROV1 ovarian is 55.3%; in the experiment with OVCAR-3 ovarian, 109%; in the experiment on HS 578T breast, 90.9%; with NCI/ADR-RES ovarian it was 30.3%; with T-47D breast, 79.2%; in the experiment on MDA-MB-435 melanoma, 88.9%. For the same compound, the growth with SW-620 colon was 110%; in the experiment with MCF7 breast, 79.3%; with HCT-116 colon, 63.5%; in the experiment with HCC-2998 colon it was 116%; in the experiment on KM12 colon, 59.5%.

As for `CCCn1cnc2c(c1=N)C(c1ccc(F)cc1)c1sc3c(CC)cccc3c1O2` (stereo not given), the growth with SR leukemia was 1.23% (active); in the experiment on RPMI-8226 leukemia, 4.79% (active); in the experiment with OVCAR-8 ovarian, 26.2%; in the experiment with OVCAR-5 ovarian, 23.3%; with OVCAR-4 ovarian it was 26.6%; in the experiment on SK-OV-3 ovarian, 40.3%. For the same compound, the growth in the experiment on IGROV1 ovarian was 10.2%; in the experiment on OVCAR-3 ovarian it was -10.2% (active); in the experiment on HS 578T breast, 16.5%; in the experiment on NCI/ADR-RES ovarian, -13.9% (active); in the experiment with T-47D breast, 72.7%; with MDA-MB-435 melanoma, -25.2% (active). Also, the growth in the experiment on SW-620 colon is 17.7%; with MCF7 breast, 18.1%; with HCT-116 colon, 7.53% (active); in the experiment on HCC-2998 colon it was 24.2%; with KM12 colon, 10.7%.

With `COc1ccc(C2c3sc4c(C)cccc4c3Oc3nc(CC(=O)Nc4ccccc4)[nH]c(=O)c32)cc1` (stereo not given), the growth was 62.7% with SR leukemia; 89.5% with RPMI-8226 leukemia; 99.8% with OVCAR-8 ovarian; 88.7% in the experiment with OVCAR-5 ovarian; 65% in the experiment with OVCAR-4 ovarian; 85.8% in the experiment on SK-OV-3 ovarian. Further, the growth is 47.9% with IGROV1 ovarian; 93.9% in the experiment on OVCAR-3 ovarian; 87.8% in the experiment with HS 578T breast; 38.7% in the experiment on NCI/ADR-RES ovarian; 84.4% in the experiment with T-47D breast; 33.7% with MDA-MB-435 melanoma. For the same compound, the growth in the experiment with SW-620 colon is 74.9%; in the experiment with MCF7 breast, 55.6%; in the experiment on HCT-116 colon, 73.6%; with HCC-2998 colon, 93.8%; in the experiment on KM12 colon, 92.7%.

Turning to `Oc1[nH]c2ccccc2c1Nn1c(N=N/C=c2/ccc3c(c2)C=NN=3)n[nH]c1=S`, the growth with SR leukemia was 84.5%; in the experiment on RPMI-8226 leukemia, 91%; in the experiment with OVCAR-8 ovarian it was 105%; with OVCAR-5 ovarian, 109%; with OVCAR-4 ovarian it was 84.6%; in the experiment with SK-OV-3 ovarian it was 106%. Also, the growth in the experiment with IGROV1 ovarian was 74.6%; with OVCAR-3 ovarian, 96.8%; in the experiment on HS 578T breast, 103%; in the experiment with NCI/ADR-RES ovarian it was 112%; in the experiment on T-47D breast it was 99%; in the experiment on MDA-MB-435 melanoma it was 103%. The growth in the experiment with SW-620 colon was 99%; in the experiment with MCF7 breast, 77.1%; with HCT-116 colon it was 104%; with HCC-2998 colon it was 118%; in the experiment on KM12 colon, 93.3%.

With `C=C(C)[C@@H]1CC[C@]2(COC)CC[C@]3(C)[C@H](CC[C@@H]4[C@@]5(C)CCCNC(C)(C)[C@@H]5CC[C@]43C)[C@@H]12`, the growth is -54.9% (active) in the experiment with SR leukemia; -36.8% (active) in the experiment with RPMI-8226 leukemia; 79.2% in the experiment with OVCAR-8 ovarian; 75.5% in the experiment on OVCAR-5 ovarian; 28.7% with OVCAR-4 ovarian; 102% in the experiment with SK-OV-3 ovarian. For the same compound, the growth was 37.2% in the experiment on IGROV1 ovarian; 80.9% in the experiment with OVCAR-3 ovarian; 37.8% in the experiment on HS 578T breast; 51.3% in the experiment with NCI/ADR-RES ovarian; 54.1% in the experiment on T-47D breast; 10.4% with MDA-MB-435 melanoma. Further, the growth in the experiment on SW-620 colon is -57.6% (active); with MCF7 breast, 7.62% (active); in the experiment on HCT-116 colon, -29.1% (active); in the experiment on HCC-2998 colon it was -29.1% (active); in the experiment on KM12 colon, 38.1%.

`NS(=O)(=O)c1ccc(-n2cc(CN3CCCCC3)nn2)cc1`: the growth in the experiment with SR leukemia was 93.7%; with RPMI-8226 leukemia, 107%; in the experiment with OVCAR-8 ovarian, 105%; in the experiment on OVCAR-5 ovarian it was 105%; in the experiment with OVCAR-4 ovarian, 105%; in the experiment with SK-OV-3 ovarian, 122%. Besides, the growth was 104% with IGROV1 ovarian; 113% with OVCAR-3 ovarian; 100% in the experiment with HS 578T breast; 109% in the experiment with NCI/ADR-RES ovarian; 110% with T-47D breast; 108% with BT-549 breast. The growth in the experiment with MDA-MB-435 melanoma was 106%; in the experiment with HCT-116 colon, 107%; with HCC-2998 colon it was 106%; in the experiment on KM12 colon it was 95.3%.

The record behind these values is PubChem BioAssay (NCI).
